A word on the AC50: it is the concentration giving half of the maximal activity seen.

Structures are written as SMILES. Several values for one entry are separate records, joined by “and”; a condition that tells them apart may be missing. Equal values may be shown once. Activity calls are given as the source filed them. The calls were made as follows: active = hit-call score of the fitted dose curve at least 0.9, where 1 is the maximum; inconclusive = response in the unintended direction; inactive = score below 0.9.

Sequence of Peroxisome proliferator-activated receptor gamma (Homo sapiens) (P37231 whole entry, looked up, the tested form may be a part): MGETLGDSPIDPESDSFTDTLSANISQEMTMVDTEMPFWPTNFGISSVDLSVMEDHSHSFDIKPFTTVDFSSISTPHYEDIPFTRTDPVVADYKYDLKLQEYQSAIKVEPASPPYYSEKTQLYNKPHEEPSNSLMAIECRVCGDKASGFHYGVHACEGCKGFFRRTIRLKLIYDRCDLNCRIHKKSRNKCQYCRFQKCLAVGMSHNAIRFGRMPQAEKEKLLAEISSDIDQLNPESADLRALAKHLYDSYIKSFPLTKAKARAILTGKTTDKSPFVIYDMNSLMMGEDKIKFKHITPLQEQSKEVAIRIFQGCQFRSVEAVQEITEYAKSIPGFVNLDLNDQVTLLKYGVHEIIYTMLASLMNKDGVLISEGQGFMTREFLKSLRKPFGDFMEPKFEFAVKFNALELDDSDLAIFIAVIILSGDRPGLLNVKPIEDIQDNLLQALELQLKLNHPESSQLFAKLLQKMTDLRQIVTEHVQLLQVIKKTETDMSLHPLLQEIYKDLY

This experiment has as its target Peroxisome proliferator-activated receptor gamma (Homo sapiens) (UniProt P37231). The experiment in a line: OT_PPARg_PPARgSRC1_1440: Odyssey Thera (OT) 24-hour Protein-Complementation Assay for Peroxisome Proliferator-activated Receptor Gamma/ SRC-1 Co-activator (AID 2283388).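 Also: nuclear to cytoplasmic ratio of reconstituted Venus YFP fluorescence in fixed imaged cells.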 The gist of the method:
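Transient HEK293T, YFP fragments 1-158/159-239 (mutant IFP1/IFP2) fused to PPARg/SRC-1; 24 h dosing; fix 4% formaldehyde, Draq5; Opera imaging 488/635 nm; N/C ratio, gain vs DMSO.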
For the molecule `CC1(C)C(=O)NC(=O)N1CO`, the call was inactive. Same read-out and setting: the same measure for `NC(=Nc1ccccc1)Nc1ccccc1`: “inactive”; for `C=CCCCCCCCCCCCC`: “inactive”; for `CCCCC(CC)CO` (centres undefined): “inactive”.

`CSc1ccc(Oc2ccc(S(N)(=O)=O)cc2CN(C)C)cc1C`: the molecule was classed as inactive. Same read-out and setting: the same measure for `CN(C)C(=O)NC1(c2ccccc2)CCN(CC[C@@]2(c3ccc(F)c(F)c3)CN(C(=O)c3ccccc3)CCO2)CC1`: “inactive”; for `CS(=O)(=O)c1ccc([C@@H](C[C@H]2CCC(=O)C2)C(=O)Nc2cnccn2)cc1Cl`: “inactive”; for `CC(C)NCC(O)c1ccc(O)c(O)c1` (centres undefined): “inactive”. On the same count and under the same terms, the value for `Nc1nc(=S)c2[nH]cnc2[nH]1` was “inactive”; that for `NCCOCCOCCN` was “inactive”; that for `CCCC[C@H]1CN(CC2CCOCC2)C(=O)OC12CCN(C1(C)CCN(C(=O)c3c(C)ncnc3C)CC1)CC2` was “inactive”. On the same count and under the same terms, the value for `Cc1cc(SC2=C(O)C[C@@](CCc3ccc(N)cc3)(C(C)C)OC2=O)c(C(C)(C)C)cc1CO` was “inactive”. Regarding `O=C(N[C@@H](c1ccccc1)[C@@H]1CCCCN1)c1cccc(C(F)(F)F)c1Cl`, the result was inactive. As for `CCCCCCC(C=O)=Cc1ccccc1`, the outcome was inactive. For `CCCCOC(=O)CCCCC(=O)OCCCC`, the outcome was inactive. As to `CC(C)c1cccc(C(C)C)c1`, the call was inactive. Still for that read-out and setting: the value for `CO[C@@H]1COCC[C@@H]1N[C@@H]1CC[C@@](C(=O)N2CCc3ncc(C(F)(F)F)cc3C2)(C(C)C)C1` was “inactive”; that for `O=C(O)CC(O)(CC(=O)O)C(=O)O` was “inactive”.

For `C/C=C/c1ccc(OC)cc1`, the result was inactive. On the same count and under the same terms, the value for `O=C1O[C@H]([C@H](O)CO)C(O)=C1O` was “inactive”; that for `CN(C)CCCN1c2ccccc2Sc2ccc(Cl)cc21` was “inactive”; that for `Cc1cn([C@H]2C=C[C@@H](CO)O2)c(=O)[nH]c1=O` was “inactive”. With `O=Cc1ccccc1C=O`, the result was inactive. As for `CN(C)CCCN(C)CCCN(C)C`, the outcome was inactive. Same read-out and setting: the value for `Cc1ccc(C(C)(C)C)c(O)c1` was “inactive”; that for `C#CC(O)C(CC)CCCC` (centres undefined) was “inactive”; that for `O=C1CCCCC1` was “inactive”. Still for that read-out and setting: the same measure for `OCC(CO)n1cnc(-c2ccc(F)cc2)c1-c1ccnc(Oc2ccccc2)n1`: “inactive”; for `NC1CCCCC1`: “inactive”; for `CCCCCCCCCCCCCCCCO`: “inactive”. For `O=[Si]=O`, the molecule was called inactive. The same measure, in the same setting: the value for `Cc1occc(=O)c1O` was “inactive”.

Regarding `C/C=C/C=C/C(=O)O`, the outcome was inactive. On to `O=C(O)c1cccnc1`, for which the molecule was classed as inactive.

Regarding `COC(=O)[C@H]1[C@H]2C[C@@H]3c4[nH]c5cc(OC)ccc5c4CCN3C[C@H]2C[C@@H](OC(=O)c2cc(OC)c(OC)c(OC)c2)[C@@H]1OC`, the AC50 was 12.5 µM (active) and 34.3 µM (active). `Cn1cnc2c1c(=O)[nH]c(=O)n2C`: the outcome was inactive.

In the case of `COC(=O)CCC(=O)OC`, the call was inactive. On to `O=NO`, for which the molecule was called inactive. The same measure, in the same setting: the same measure for `CCCCC(CC)COP(=O)(OCC(CC)CCCC)OCC(CC)CCCC` (centres undefined): “inactive”.

For the origin of these results see PubChem BioAssay (EPA / NIEHS).
